The list is not random: actives were taken first. Their share in the collection is about 21%.
DT40 TDP1 no CPT = qHTS for Inhibitors of human tyrosyl-DNA phosphodiesterase 1 (TDP1): qHTS in cells in absence of CPT; Potency, µM (titrated, usually from 46.2 µM), actives largely listed as inhibitors; 420,000 tested, 15% active; DT40 Tdp1-/- hTDP1 cells, no CPT, ATP luminescence, 48 h; also: nearly all actives have a fitted effect of over 55% in size
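Readout: luminescence from CellTiter-Glo after 30 min in the dark at RT. Cells: DT40 Tdp1-/- with stable hTDP1, 400/well. Exposure: compounds alone, ≥48 hr, 37 °C.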
ClpP mod = qHTS Assay for Activators of ClpP; purified B. subtilis ClpP, FRET peptide cleavage, 20 min; Potency, µM (highest dose often 57.5 µM); 340,000 tested, 1.9% active; AID 651965, 2013; active = well fitted falling curve with a large enough effect; inconclusive = small, poorly fitted or top-dose-only effect; inactive = no such curve, though single readings can be large or run the other way; also: the source files actives as falling curves though it sought activators and does not explain the sign; nearly all actives have a fitted effect of over 65% in size
Target sequence (P80244 whole entry, looked up): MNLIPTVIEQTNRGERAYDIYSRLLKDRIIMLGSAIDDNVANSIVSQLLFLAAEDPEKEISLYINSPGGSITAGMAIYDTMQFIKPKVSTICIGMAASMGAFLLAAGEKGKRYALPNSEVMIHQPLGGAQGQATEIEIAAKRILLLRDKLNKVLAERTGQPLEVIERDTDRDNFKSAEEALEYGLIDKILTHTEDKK
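Purified B. subtilis ClpP, 10 microg/mL final in Tris/HCl pH8 with KCl, BSA, glycerol and Tween-20, cleaved an Abz/nitrotyrosine-quenched decapeptide. Fluorescence (ex 320, em 430) was read at 0 and 20 min at room temperature. Delta was normalized to 5.8 microM ADEP and DMSO/no-enzyme controls.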
DRD3 antagonist = qHTS of D3 Dopamine Receptor Antagonist: qHTS | max response, negative = inhibition, % | 360,000 tested, 2.5% active | D3R cells, DiscoveRx beta-arrestin luminescence, antagonist mode; stronger effect = lower value; in the data active = max response below about -50%; inconclusive = no clear call, values can overlap the other calls
Target sequence (P35462 whole entry, looked up): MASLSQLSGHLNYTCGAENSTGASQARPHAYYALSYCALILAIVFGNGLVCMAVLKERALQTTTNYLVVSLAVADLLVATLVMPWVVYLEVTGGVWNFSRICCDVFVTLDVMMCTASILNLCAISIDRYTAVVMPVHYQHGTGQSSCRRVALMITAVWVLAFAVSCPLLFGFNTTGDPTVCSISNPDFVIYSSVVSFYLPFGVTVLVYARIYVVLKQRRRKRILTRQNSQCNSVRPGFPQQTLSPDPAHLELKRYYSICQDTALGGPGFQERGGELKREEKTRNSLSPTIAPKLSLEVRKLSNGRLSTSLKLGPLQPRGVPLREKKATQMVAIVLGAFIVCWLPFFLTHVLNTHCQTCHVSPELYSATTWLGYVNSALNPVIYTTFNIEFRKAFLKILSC
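Cells expressing the human receptor were seeded at 1500 cells/well, incubated overnight at 37 degrees C in 5% CO2, then exposed to library compounds with dopamine controls for 90 minutes at 37 degrees C before luminescent detection.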
IL1B secr inh = qHTS for Inhibitors of Inflammasome Signaling: IL-1-beta AlphaLISA Primary Screen. THP-1 LPS/ATP IL-1B secretion, AlphaLISA, 16 h; stronger effect = lower value. activity change, % at 57.5 µM. 360,000 tested, 4.7% active. AID 743279, 2014; in the data active = activity change below about -50%; inconclusive = mostly about -30% to -49%
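Secreted IL-1B measured by AlphaLISA bead assay after 16 h compound exposure of THP-1 cells; compounds (final up to 57.5 uM) added 1 h before LPS (250 ng/mL) and ATP (1.25 mM) stimulation; lower signal means less secretion.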
D3 ag = qHTS of D3 Dopamine Receptor Agonist: qHTS; 410,000 tested, 0.58% active; D3R DiscoveRx beta-arrestin cells, luminescence, 90 min; max activation, %; D(3) dopamine receptor (Homo sapiens), P35462; in the data active = max activation above about 30%
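Cells at 1500/well, incubated overnight, then treated with pinned compounds (dopamine as control) for 90 min at 37 degrees C. DiscoveRx reagent added for 30 - 60 minutes at room temperature; luminescence read.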
DT40 TDP1 CPT = qHTS for Inhibitors of human tyrosyl-DNA phosphodiesterase 1 (TDP1): qHTS in cells in presence of CPT; chicken DT40 Tdp1-/-;hTDP1 cells + 20 nM CPT, ATP luminescence, 48 h; Potency, µM (series often up to 46.2 µM), most hits filed as inhibitors; 420,000 tested, 12% active; also: nearly all actives have a fitted effect of over 55% in size
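Chicken DT40 Tdp1-/- cells complemented with human TDP1, 400 cells/well, exposed to compounds plus 20 nM camptothecin for at least 48 h at 37 C; viability read as ATP content by CellTiter-Glo luminescence.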
Each line names hits and unclear results; the compound was inactive in the other large screens. Unless noted, calls follow the shape of the dose curve; as a rule, active = well fitted inhibition curve with a large enough effect; inconclusive = small, poorly fitted or top-dose-only effect; inactive = flat fitted curve, though single readings scatter.

CCC(C)NC(=O)c1ccc2nc(-c3ccco3)c(-c3ccco3)nc2c1 (configuration not stated)	DT40 TDP1 no CPT 13µM, DT40 TDP1 CPT 16µM (no result: DRD3 antagonist, IL1B secr inh, D3 ag)
COc1ccc(OC)c(C2C(C(=O)Nc3ccc(C)cc3)=C(C)Nc3nnnn32)c1 (configuration not stated)	none (no result: DT40 TDP1 no CPT, DRD3 antagonist, IL1B secr inh, DT40 TDP1 CPT)
O=C1/C(=C/c2ccncc2)CCC/C1=C\c1ccncc1	DT40 TDP1 no CPT 0.82µM, DRD3 antagonist -60, IL1B secr inh inconclusive, DT40 TDP1 CPT 2.1µM
Nc1nc2c(ncn2CCC(CO)CO)c(=O)[nH]1	DT40 TDP1 no CPT 1.68µM, DT40 TDP1 CPT 0.668µM (no result: ClpP mod, DRD3 antagonist, IL1B secr inh)
COc1cc(Cl)c(C)cc1NC(=O)c1ccccc1-n1cnnn1	DT40 TDP1 no CPT inconclusive, DT40 TDP1 CPT inconclusive (no result: ClpP mod)
COc1cc2[nH]c(C(=O)NCCc3ccccc3)cc2c(OC)c1OC	DT40 TDP1 no CPT inconclusive, DRD3 antagonist -61, IL1B secr inh inconclusive (no result: ClpP mod)
CC1(C(=O)Nc2ccc(Cl)c(Cl)c2)CCN1C(=O)CCC1CCCC1 (configuration not stated)	DT40 TDP1 no CPT 23.1µM, DT40 TDP1 CPT 23.1µM
CCC(CC)C(=O)N(C)c1c(C)nc2c(OCc3ccccc3C(=O)OC)cccn12	DT40 TDP1 no CPT 16.4µM, DT40 TDP1 CPT inconclusive
COCC(=O)N1CCCC(C)(C(=O)Nc2cccc(Oc3ccccc3)c2)C1 (configuration not stated)	D3 ag 49
O=S(=O)(c1cnc[nH]1)N1CCN(c2ccc(Cl)cc2)CC1	none
O=C(c1cc2n(n1)C(C(F)(F)F)CC(c1ccco1)N2)N1CCN(c2ccccn2)CC1 (configuration not stated)	DT40 TDP1 no CPT 26µM, ClpP mod inconclusive, DT40 TDP1 CPT inconclusive
Cc1csc[n+]1CC(=O)c1ccccc1	none (no result: DRD3 antagonist, IL1B secr inh, D3 ag)
COc1ccc(CCNC(=O)c2cc([C@@H](NC(=O)OC(C)(C)C)C(C)C)sc2N)cc1OC	DT40 TDP1 no CPT 18µM, IL1B secr inh inconclusive, DT40 TDP1 CPT 16µM
COc1ccc(NC(=O)C2CCCN(C(=O)c3cnn(-c4ccc(F)cc4)c3-n3cccc3)C2)cc1 (configuration not stated)	none (no result: DT40 TDP1 no CPT, DRD3 antagonist, IL1B secr inh, DT40 TDP1 CPT)
COc1ccc(C(=O)N2CC3(CC(c4cccc(NC(=O)COc5ccc(Cl)cc5)c4)=NO3)C[C@@H]2C(N)=O)cc1 (some centres not stated)	DT40 TDP1 no CPT inconclusive, IL1B secr inh -57.2, DT40 TDP1 CPT 20.6µM
CC(C)NC(=O)N(C)C[C@@H]1Oc2ccc(NC(=O)CCN3CCOCC3)cc2CC(=O)N([C@@H](C)CO)C[C@@H]1C	none
Cc1ccc(NC(=O)CN(C)C(=O)c2cc(-c3ccccc3)nn2-c2ccccc2)cc1	DT40 TDP1 no CPT inconclusive, DT40 TDP1 CPT inconclusive
COc1ccc(OCC(=O)OCc2cc(=O)n3cc(C)sc3n2)cc1	none (no result: DRD3 antagonist, IL1B secr inh)
Cc1c(Cl)cccc1NC(=O)Cn1cc(C(F)(F)F)cc(Cl)c1=O	none (no result: ClpP mod)
CC(=O)c1ccc2c(c1)c(C#N)c1ccccc1[n+]2[O-]	DT40 TDP1 no CPT 18.4µM, DT40 TDP1 CPT 13µM
CCOC(=O)C1CCCN(C(=O)c2cc(-c3ccccc3)nc3ccccc23)C1 (configuration not stated)	none (no result: ClpP mod)
CCOC(CCNC(=O)c1cn(CCOC)c(=O)c2c1c1ccccc1n2C)OCC	none
Cc1ccc(Nc2nccc(N(C)c3ccc4c(C)n(C)nc4c3)n2)cc1S(N)(=O)=O	DT40 TDP1 no CPT 13µM, DT40 TDP1 CPT 11µM (no result: ClpP mod, DRD3 antagonist, IL1B secr inh)
O=C(c1cccs1)N(Cc1ccco1)c1nc(-c2ccc(F)cc2)cs1	none
CCCCn1c(O)c(/C=C2\C=NN=C2c2ccccc2)sc1=S	DT40 TDP1 no CPT inconclusive, IL1B secr inh -85, DT40 TDP1 CPT inconclusive
CCOC(=O)CN1C(=O)S/C(=C/c2ccc(OC)c([N+](=O)[O-])c2)C1=O	DT40 TDP1 no CPT inconclusive (no result: ClpP mod)
CCOc1cccc(CN2CCN(c3cccc(C(F)(F)F)c3)CC2)c1O	DT40 TDP1 no CPT inconclusive, DRD3 antagonist -96, DT40 TDP1 CPT inconclusive
Cc1ccccc1-n1c(SCC(=O)Nc2ccccc2)nc2nc3c(cc2c1=O)CCCC3	DT40 TDP1 no CPT 16µM, DT40 TDP1 CPT inconclusive
CC(C)C(=O)Nc1cccc(N2CCN(CCCN3C(=O)C4CCCCN4C3=O)CC2)c1 (configuration not stated)	DT40 TDP1 no CPT inconclusive
O=C(NCC(c1ccc2c(c1)OCO2)N1CCOCC1)c1ccccc1F (configuration not stated)	DT40 TDP1 CPT inconclusive (no result: DRD3 antagonist, IL1B secr inh)
Cc1ccc([C@@H]2[C@@H]3C(=O)N(c4ccccc4)C(=O)[C@@H]3[C@]3(C)C(=O)N(CC4CC4)CC(=O)N23)o1	none
CCOC(=O)c1c(C)[nH]c(C(=O)CSc2ccc(Cl)cc2)c1C	DT40 TDP1 no CPT inconclusive
CC(=O)Nc1ccc(S(=O)(=O)NCCS(=O)(=O)N2CCN(c3ccccc3F)CC2)cc1	DT40 TDP1 no CPT 20.6µM, DT40 TDP1 CPT 16.4µM
Cc1ccc(C(CNC(=O)c2ccco2)N2CCN(C)CC2)cc1 (configuration not stated)	DRD3 antagonist -57
COc1ccc(N2CCN(C(=O)Cn3nc(Cc4cccnc4)c4ccccc4c3=O)CC2)cc1	DT40 TDP1 no CPT inconclusive, D3 ag 70.2 (no result: DRD3 antagonist, IL1B secr inh)
COc1ccc(N2CCN(C(=O)CCS(=O)(=O)c3ccc4c(c3)NC(=O)CO4)CC2)cc1	DT40 TDP1 no CPT 16µM, DT40 TDP1 CPT inconclusive
O=C(CSc1n[nH]c(=O)n1C1CC1)N1N=C(c2ccc(Cl)cc2)CC1c1ccco1 (configuration not stated)	DT40 TDP1 no CPT inconclusive, IL1B secr inh inconclusive, DT40 TDP1 CPT inconclusive

Compound activity from PubChem BioAssay.
